# Reference: the supplement of paper PMC7366291
# Counter-ions that a name gives are not always drawn. ± gives the standard deviation or the standard deviation of the averaged measurements.
# Columns and labels:
# Conditions in all cases: 25 µM; exposure: 24-48 hpf
# [1] = test system: Danio rerio Tg(wt1b:EGFP) embryo, pronephros; experiment: glomerular separation, fold change vs DMSO control; higher = glomeruli further apart (abnormal)
# Method in brief: (§1)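 Distances and angles describing the pronephros were computed by a Fiji macro from 16 reference points set manually on maximum projections of dorsal images. These images came from dechorionated Tg(wt1b:EGFP) zebrafish embryos held in agarose-filled 96-well plates after exposure to 25 μM compound in 0.5% DMSO, in HEPES-buffered E3 with 0.003% PTU, from 24 to 48 hpf at 28.5°C. Any value more than 2 SD from the feature mean was excluded. Features are stated as fold change relative to the mean of same-day DMSO-treated embryos.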
# [2] = test system: Danio rerio Tg(wt1b:EGFP) embryo, pronephros; experiment: glomerular width (mean of left and right), fold change vs DMSO control; higher = wider glomerulus
# Method in brief: as §1
# [3] = test system: Danio rerio Tg(wt1b:EGFP) embryo, pronephros; experiment: fraction of imaged embryos annotated as normal kidney; higher = less nephrotoxic; extreme values may be limits of the assay
# Method in brief: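 Embryos of the Tg(wt1b:EGFP) zebrafish line were dechorionated and held in 12-well plates with 25 μM compound in 0.5% DMSO and 5 mM HEPES-buffered E3 containing 0.003% PTU, from 24 to 48 hpf at 28.5°C. Larvae were then anaesthetised with tricaine, set dorsal side up in agarose-filled 96-well plates, and their pronephroi imaged by widefield fluorescence at 470 nm over 10 z-slices. Each value is the fraction of embryos per treatment placed in the normal-kidney category after manual annotation of maximum projections.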
# [4] = test system: Danio rerio Tg(wt1b:EGFP) embryo, pronephros; experiment: pronephric angle neck segment to proximal convoluted tubule (mean of left and right), fold change vs DMSO control; higher = larger pronephric angle
# Method in brief: as §1
smiles,measurement,setting,value
COc1ccccc1OCCNCC(O)COc1cccc2[nH]c3ccccc3c12 (centres undefined) [Carvedilol],glomerular separation,[1],1.02 ± 0.41
same,glomerular width,[2],1.048 ± 0.0037
same,fraction of imaged embryos annotated as normal kidney,[3],0.8
same,pronephric angle neck segment,[4],0.958 ± 0.019
CC(C)c1c(C(=O)Nc2ccccc2)c(-c2ccccc2)c(-c2ccc(F)cc2)n1CC[C@@H](O)C[C@@H](O)CC(=O)O [Atorvastatin],glomerular separation,[1],3.42 ± 1.4
same,glomerular width,[2],0.691 ± 0.032
same,fraction of imaged embryos annotated as normal kidney,[3],0
same,pronephric angle neck segment,[4],1.65 ± 0.047
CN(C)c1ccc(O)c2c1C[C@H]1C[C@H]3[C@H](N(C)C)C(O)=C(C(N)=O)C(=O)[C@@]3(O)C(O)=C1C2=O [Minocycline hydrochloride],glomerular separation,[1],1.02 ± 0.2
same,glomerular width,[2],1.02 ± 0.024
same,fraction of imaged embryos annotated as normal kidney,[3],0.8
same,pronephric angle neck segment,[4],0.92712 ± 6.2e-05
CN[C@@H]1[C@@H](O)[C@@H](O[C@@H]2[C@@H](O)[C@H](O[C@H]3OC(CN)=CC[C@H]3N)[C@@H](N)C[C@H]2N)OC[C@]1(C)O [Sisomicin sulfate],glomerular separation,[1],1.23 ± 0.84
same,glomerular width,[2],1.02 ± 0.043
same,fraction of imaged embryos annotated as normal kidney,[3],0.833
same,pronephric angle neck segment,[4],1.11 ± 0.029
C#C[C@]1(O)CC[C@H]2[C@@H]3CCc4cc(OC)ccc4[C@H]3CC[C@@]21C [Ethynylestradiol 3-methyl ether],glomerular separation,[1],0.896 ± 0.42
same,glomerular width,[2],1.038 ± 0.0014
same,fraction of imaged embryos annotated as normal kidney,[3],0.833
same,pronephric angle neck segment,[4],1.03 ± 0.013
C1N2CN3CN1CN(C2)C3 [Methenamine],glomerular separation,[1],0.642 ± 0.2
same,glomerular width,[2],0.975 ± 0.051
same,fraction of imaged embryos annotated as normal kidney,[3],0.917
same,pronephric angle neck segment,[4],0.994 ± 0.029
Nc1ncnc2c1ncn2[C@@H]1O[C@H](CO)[C@@H](O)[C@@H]1O [Vidarabine],glomerular separation,[1],1.29 ± 0.56
same,glomerular width,[2],1.06 ± 0.023
same,fraction of imaged embryos annotated as normal kidney,[3],0.583
same,pronephric angle neck segment,[4],1.03 ± 0.074
Cc1cc2c(cc1S(N)(=O)=O)S(=O)(=O)CCC2 [Meticrane],glomerular separation,[1],0.987 ± 0.28
same,glomerular width,[2],0.9447 ± 0.0016
same,fraction of imaged embryos annotated as normal kidney,[3],0.917
same,pronephric angle neck segment,[4],1.01 ± 0.04
COc1cccc(N(C)C(=S)Oc2ccc3c(c2)CCCC3)n1 [Liranaftate],glomerular separation,[1],1.14 ± 0.62
same,glomerular width,[2],1.025 ± 0.0045
same,fraction of imaged embryos annotated as normal kidney,[3],0.667
same,pronephric angle neck segment,[4],1.06 ± 0.033
CN(C)CCc1c[nH]c2ccc(Cn3cncn3)cc12 [Rizatriptan benzoate],glomerular separation,[1],0.941 ± 0.29
same,glomerular width,[2],1.01 ± 0.025
same,fraction of imaged embryos annotated as normal kidney,[3],0.5
same,pronephric angle neck segment,[4],1.02 ± 0.07
C=C1c2cccc(O)c2C(=O)C2=C(O)[C@]3(O)C(=O)C(C(N)=O)=C(O)[C@@H](N(C)C)[C@@H]3[C@@H](O)[C@H]12 [Methacycline hydrochloride],glomerular separation,[1],0.724 ± 0.4
same,glomerular width,[2],1.11 ± 0.0095
same,fraction of imaged embryos annotated as normal kidney,[3],0.818
same,pronephric angle neck segment,[4],0.984 ± 0.018
CC(=O)OCC(=O)[C@@]1(O)CC[C@H]2[C@@H]3CCC4=CC(=O)CC[C@]4(C)[C@H]3[C@@H](O)C[C@@]21C [Cortisol acetate],glomerular separation,[1],1.43 ± 0.59
same,glomerular width,[2],1.29 ± 0.049
same,fraction of imaged embryos annotated as normal kidney,[3],0.25
same,pronephric angle neck segment,[4],1.01 ± 0.031
CN(C/C=C/c1ccccc1)Cc1cccc2ccccc12 [Naftifine hydrochloride],glomerular separation,[1],1.03 ± 0.34
same,glomerular width,[2],0.96 ± 0.044
same,fraction of imaged embryos annotated as normal kidney,[3],0.9
same,pronephric angle neck segment,[4],0.982 ± 0.078
C[C@H]1O[C@H](O[C@H]2[C@H](O)[C@@H](O)[C@@H](O[C@H]3[C@H](O)[C@@H](O)C(O)O[C@@H]3CO)O[C@@H]2CO)[C@H](O)[C@@H](O)[C@@H]1N[C@H]1C=C(CO)[C@@H](O)[C@H](O)[C@H]1O (some centres undefined) [Acarbose],glomerular separation,[1],0.951 ± 0.24
same,glomerular width,[2],0.879 ± 0.1
same,fraction of imaged embryos annotated as normal kidney,[3],0.833
same,pronephric angle neck segment,[4],1.02 ± 0.014
CC(C)Cc1ccc([C@H](C)C(=O)O)cc1 [S-(+)-ibuprofen],glomerular separation,[1],4.34 ± 2.3
same,glomerular width,[2],0.59 ± 0.021
same,fraction of imaged embryos annotated as normal kidney,[3],0
same,pronephric angle neck segment,[4],1.61 ± 0.035
O=c1[nH]c(=O)n([C@H]2C[C@H](O)[C@@H](CO)O2)cc1I [Idoxuridine],glomerular separation,[1],1.12 ± 0.42
same,glomerular width,[2],1.05 ± 0.017
same,fraction of imaged embryos annotated as normal kidney,[3],0.667
same,pronephric angle neck segment,[4],1.05 ± 0.073
C#C[C@]1(OC(C)=O)CC[C@H]2[C@@H]3CCC4=C[C@@H](OC(C)=O)CC[C@@H]4[C@H]3CC[C@@]21C [Ethynodiol diacetate],glomerular separation,[1],1.12 ± 0.65
same,glomerular width,[2],0.958 ± 0.052
same,fraction of imaged embryos annotated as normal kidney,[3],0.75
same,pronephric angle neck segment,[4],1.13 ± 0.057
Nc1nc2ccc(OC(F)(F)F)cc2s1 [Riluzole hydrochloride],glomerular separation,[1],0.834 ± 0.22
same,glomerular width,[2],0.964 ± 0.02
same,fraction of imaged embryos annotated as normal kidney,[3],0.833
same,pronephric angle neck segment,[4],1.036 ± 0.0021
CN1CCN(c2c(F)cc3c(=O)c(C(=O)O)cn4c3c2SCC4)CC1 [Rufloxacin],glomerular separation,[1],0.835 ± 0.21
same,glomerular width,[2],0.9236 ± 0.0089
same,fraction of imaged embryos annotated as normal kidney,[3],1
same,pronephric angle neck segment,[4],0.986 ± 0.027
CCN(CC)CCNC(=O)c1cc(S(C)(=O)=O)ccc1OC [Tiapride hydrochloride],glomerular separation,[1],1.1 ± 0.29
same,glomerular width,[2],0.902 ± 0.073
same,fraction of imaged embryos annotated as normal kidney,[3],0.909
same,pronephric angle neck segment,[4],1.036 ± 0.0056
"Cc1cn([C@H]2C[C@H](N=[N+]=[N-])[C@@H](CO)O2)c(=O)[nH]c1=O [Zidovudine, AZT]",glomerular separation,[1],1 ± 0.41
same,glomerular width,[2],1.06 ± 0.08
same,fraction of imaged embryos annotated as normal kidney,[3],1
same,pronephric angle neck segment,[4],0.991 ± 0.018
CN1CCc2cccc3c2[C@H]1Cc1ccc(O)c(O)c1-3 [R(-) Apomorphine hydrochloride hemihydrate],glomerular separation,[1],0.765 ± 0.25
same,glomerular width,[2],0.954 ± 0.018
same,fraction of imaged embryos annotated as normal kidney,[3],0.833
same,pronephric angle neck segment,[4],0.933 ± 0.042
NC(=O)c1cc[n+](CC2=C(C(=O)[O-])N3C(=O)[C@@H](NC(=O)[C@@H](c4ccccc4)S(=O)(=O)O)[C@H]3SC2)cc1 [Cefsulodin sodium salt],glomerular separation,[1],0.67 ± 0.22
same,glomerular width,[2],1.08 ± 0.02
same,fraction of imaged embryos annotated as normal kidney,[3],0.833
same,pronephric angle neck segment,[4],0.976 ± 0.034
O=c1[nH]c(=O)n([C@H]2C[C@H](O)[C@@H](CO)O2)cc1F [Floxuridine],glomerular separation,[1],0.88 ± 0.33
same,glomerular width,[2],0.972 ± 0.015
same,fraction of imaged embryos annotated as normal kidney,[3],0.5
same,pronephric angle neck segment,[4],1.05 ± 0.016
COCCOC(=O)C1=C(C)NC(C)=C(C(=O)OC(C)C)C1c1cccc([N+](=O)[O-])c1 (centres undefined) [Nimodipine],glomerular separation,[1],1.64 ± 1.1
same,glomerular width,[2],0.786 ± 0.066
same,fraction of imaged embryos annotated as normal kidney,[3],0.5
same,pronephric angle neck segment,[4],0.954 ± 0.049
OC(CCN1CCCCC1)(c1ccccc1)C1CC2C=CC1C2 (centres undefined) [Biperiden hydrochloride],glomerular separation,[1],1.06 ± 0.13
same,glomerular width,[2],1.02 ± 0.047
same,fraction of imaged embryos annotated as normal kidney,[3],0.917
same,pronephric angle neck segment,[4],1.01 ± 0.022
